Source: PubChem BioAssay AID449762 (Southern Research Specialized Biocontainment Screening …, 2010)
Among all 330,000 compounds or so, about 1,900 (0.58%) were called active. Another 4% or so got no clear call; they are omitted. Rule as the data show it: inconclusive = inhibition above about 70% without an active follow-up result; inactive = below that. The list is a sample of the results. Potency and affinity values are given separately.

assay: M. tuberculosis growth inhibition, HTS (AID 449762);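 also: bacterial growth assessed after seven days of incubation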; conditions: M. tuberculosis H37Rv growth inhibition, 7H9 media; at 25 µM; active compounds read high

Row | SMILES | inhibition
1 | Cc1nc2ccc(NC(=O)c3ccc(S(=O)(=O)N(C)C)cc3)cc2s1 | 3.86% (inactive)
2 | COc1ccccc1N(C)S(=O)(=O)c1ccc(C(=O)Nc2ccncc2)cc1 | 6.47% (inactive)
3 | COc1ccc(N2CCN(S(=O)(=O)CCNC(=O)/C=C/c3ccccc3)CC2)cc1 | 7.56% (inactive)
4 | O=C(COC(=O)C1CC2CCCC(C1)C2=O)NNC(=O)c1ccccc1Br (stereo not given) | -3.73% (inactive)
5 | O=C(COC(=O)C1CC2CCCC(C1)C2=O)NC(=O)c1ccccc1 (stereo not given) | -2.77% (inactive)
6 | Cc1nn(CC(O)c2ccccc2)c(C)c1Br (stereo not given) | -6.52% (inactive)
7 | CCC(=O)Nc1nc2ccccc2n1CCN(C)C | -8.02% (inactive)
8 | CCn1c(NC(C)=O)nc2ccccc21 | 31.6% (inactive)
9 | O=C(Nc1nc2ccccc2n1Cc1ccc(Cl)cc1)c1ccco1 | 50.9% (inactive)
10 | CCCn1c(NC(=O)c2ccccc2)nc2ccccc21 | -7.04% (inactive)
11 | O=C(CSCc1ccc(Cl)cc1)Nc1ccc(S(=O)(=O)N2CCCCCC2)cc1 | 1.03% (inactive)
12 | CC1CCCC(NC(=O)CSc2nncs2)C1C (stereo not given) | -10.3% (inactive)
13 | CCC(=O)c1ccc(OCC(=O)Nc2nc(-c3cccnc3)cs2)cc1 | 24.3% (inactive)
14 | COC1=CC2[C@@H]3Cc4ccc(OC)c(O)c4[C@]2(CCN3C)CC1=O (stereo not given in full) | 6.39% (inactive)
15 | CC(C)=CCC/C(C)=C/CNC(=O)CC1C[C@H](C(=O)N2CCCCC2)[C@@]2(C)c3[nH]c4ccccc4c3CCN2C1=O (stereo not given in full) | -1.03% (inactive)
16 | Cc1cccc(NC(=O)C2Cc3ccccc3O/C2=N\O)c1 (stereo not given) | 0.7% (inactive)
17 | CC(C)C(=O)N[C@H]1CCC2C3CC=C4C[C@@H](O)CC[C@]4(C)C3CC[C@@]21C (stereo not given in full) | 4.73% (inactive)
18 | CN(C)CCN[C@H]1CCC2C3CC=C4C[C@@H](O)CC[C@]4(C)C3CC[C@@]21C (stereo not given in full) | 1.3% (inactive)
19 | CCCCn1c(N)c(N(CC(C)C)C(=O)CCCc2nc3ccccc3c(=O)[nH]2)c(=O)[nH]c1=O | 0.43% (inactive)
20 | Cc1cc(NC(=O)CCC(=O)N(CC(=O)NC2CCCC2)c2ccc3c(c2)OCCO3)no1 | -6.7% (inactive)

Row | SMILES | inhibition
21 | COc1ccc(-n2nc3c(c2NC(=O)CCCl)CSC3)cc1 | 5.23% (inactive)
22 | CCC(=O)Nc1c2c(nn1-c1ccc(OC)cc1)CSC2 | 1.36% (inactive)
23 | CC(=O)n1cc(CO)c2ccccc21 | -8.42% (inactive)
24 | CC(=O)N(c1ccc(Cl)cc1)c1cn(C(C)=O)c2ccccc12 | 8.81% (inactive)
25 | COc1ccccc1N1CCN(C(=O)CCCn2nc(C)c([N+](=O)[O-])c2C)CC1 | 2.97% (inactive)
26 | CCOc1ccc(C(=O)Nn2cnnc2)cc1 | 7.03% (inactive)
27 | O=C(N/N=C/c1sc(=O)[nH]c1-[n+]1ccccc1)c1ccccc1[O-] | -8.63% (inactive)
28 | CCOc1ccc(N2C(=O)CNC2=S)cc1 | 0.76% (inactive)
29 | CCOc1ccc(N2CC(=O)N(c3ccc(OCC)cc3)CC2=O)cc1 | -4.6% (inactive)
30 | O=C(COc1ccc(Br)cc1)c1ccc2c(c1)CCCC2 | 2.77% (inactive)
31 | COc1cc(CN2CCC(n3nccc3NC(=O)c3ccccc3OC)CC2)ccc1F | 7.24% (inactive)
32 | COc1cc(NC(=O)CN2CCN(c3ccccc3O)CC2)c(C)cc1[N+](=O)[O-] | -10.9% (inactive)
33 | Cc1ccc(COc2ccsc2-c2n[nH]c(=S)n2C)cc1 | -10.5% (inactive)
34 | CN(C)C(=O)CSc1nc2ccc(C(=O)c3ccccc3)cc2[nH]1 | 1.68% (inactive)
35 | O=C(c1cccc(Cl)c1)N1CCN(c2ccc(N3CCOCC3)nn2)CC1 | 0.55% (inactive)
36 | O=C(c1cccc([N+](=O)[O-])c1)N1CCOCC1 | 5.5% (inactive)
37 | COc1ccc(N2CCN(C(=O)C3CC(=O)N(c4ccc(C)cc4)C3)CC2)cc1 (stereo not given) | 5.21% (inactive)
38 | COc1cccc(CC2(CO)CCCN(Cc3ccccc3-c3ccco3)C2)c1 (stereo not given) | 5.57% (inactive)
39 | COc1cccc(C(=O)Nc2cccc(NC(=O)c3cccs3)c2)c1 | 0.1% (inactive)
40 | S=c1[nH]nc(-c2ccncc2)n1/N=C/c1cn(-c2ccccc2)nc1-c1ccccc1 | 1.85% (inactive)

Row | SMILES | inhibition
41 | O=C(CC1C(=O)NCCN1Cc1ccoc1)NCCc1ccc(Cl)cc1 (stereo not given) | -3.28% (inactive)
42 | COC(=O)C1CSC(c2ccc(Cl)cc2)N1C(=O)c1ccccc1 (stereo not given) | 3.7% (inactive)
43 | Cc1ccnc(N2CCC(C(=O)Nc3ccc4c(c3)OCO4)CC2)n1 | -6.75% (inactive)
44 | CCCn1nnnc1NC(=O)c1cc(Br)ccc1OC | 14.5% (inactive)
45 | CCCn1nnnc1NC(=O)COc1ccc(Cl)c(C)c1 | 0.41% (inactive)
46 | O=C(COC(=O)COc1ccccc1)Nc1cccc([N+](=O)[O-])c1 | -0.12% (inactive)
47 | COc1cc(OC)c(OC)cc1CCC(C)NC(=O)Cc1ccccc1 (stereo not given) | 2.6% (inactive)
48 | CC(CCc1ccc(O)cc1)NCCC(c1ccccc1)c1ccccc1 (stereo not given) | 64.6% (inactive)
49 | CCOc1ccc(NC(=O)NNC(=O)C2CCC(C(C)(C)C)CC2)cc1 (stereo not given) | -6.75% (inactive)
50 | O=C(O)CCC(=O)Nc1ccccc1Oc1ccccc1 | -2.18% (inactive)
51 | Cc1cc(C)cc(NC(=O)c2cccc(C(=O)Nc3cc(C)cc(C)c3)n2)c1 | 5.97% (inactive)
52 | CN1C2CCC1/C(=C\c1ccccc1F)C(=O)/C2=C/c1ccccc1F | 5.25% (inactive)
53 | CN1C2CCC1/C(=C/c1cccn1C)C(=O)/C2=C\c1cccn1C | 10.6% (inactive)
54 | C=CCOc1ccc(CNCC2CCCO2)cc1 (stereo not given) | -1.36% (inactive)
55 | Cc1noc(C)c1CSCC(=O)N(CC(C)C)c1c(N)n(Cc2ccccc2)c(=O)[nH]c1=O | -5.68% (inactive)
56 | CC(=O)Nc1ccc(N2C(=O)c3ccc(S(=O)(=O)c4ccc(C(=O)O)cc4)cc3C2=O)cc1 | -2.44% (inactive)
57 | COc1ccc(C(=O)ON=C2C=C(C)C(=O)C(C)=C2)cc1 | 63.5% (inactive)
58 | COc1ccc(S(=O)(=O)N=C2C=C(C)C(=O)C(C)=C2)cc1 | -12.4% (inactive)
59 | Cc1cc(C)n(C(=O)c2ccc(S(=O)(=O)N3CCOCC3)cc2)n1 | -3.21% (inactive)
60 | COc1ccccc1NC(=O)COC(=O)/C=C/c1ccc(OC)c(OC)c1 | 24.8% (inactive)
